Assay [1] in a line: qHTS Assay for Identification of Small Molecule Antagonists for Thrombopoietin (TPO) Signaling Pathway (AID 918). Further: potency means the concentration at half of the fitted maximal effect; nearly all actives have a fitted effect of over 60% in size. Particulars: TPO-dependent cell signaling reporter, antagonist mode. The gist of the method:
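Murine Ba/F3 cells stably expressing human TPO receptor and a Glycoprotein IIb promoter–luciferase reporter were IL-3-starved overnight, treated with compounds plus TPO (26 pM final, its EC50) for 24 hrs at 37 C, then read by luminescence.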

The nature of assay [2]: Cell Viability - LYMP2-001 (AID 921).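 Further: cells exposed to compound for 24 h at 37 °C; nearly all actives have a fitted effect of over 70% in size.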 Particulars: LYMP2-001 lymphoblastoid cell viability; series mostly up to 92.2 µM. The gist of the method: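 A lymphoblastoid cell line of human origin was treated with library compounds across a concentration series for 24 hours, and viable cell number was estimated from ATP-driven luciferase light output. Hill modeling gave AC50.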

The nature of assay [3]: MultiTox-Fluor Cytotoxicity Assay - LYMP1-002 - Dead Cells (AID 960). Further: nearly all actives have a fitted effect of over 60% in size. The following applies: LYMP1-002 lymphoblastoid cells, dead-cell protease fluorescence; series mostly up to 46.1 µM. The gist of the method: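 Human lymphoblastoid cells (LYMP1-002), 2500/well in complete medium, were exposed to compounds for 16 hr at 37 C. Dead-cell protease activity was read as bis-AAF-R110 fluorescence (Ex/Em 485/520), normalized to DMSO and 15 uM tetraoctylammonium bromide; AC50 from Hill fits.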

Assay [4] deals with Pyruvate kinase (Leishmania mexicana) (UniProt Q27686). Kind of assay: qHTS Validation Assay for Activators of Leishmania Mexicana Pyruvate Kinase (AID 959). Particulars: purified L. mexicana pyruvate kinase, enzyme activity; series mostly up to 57.5 µM. The gist of the method:
(§1)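 Read-out: luminescence from PKLight stop/detection reagent, data normalized to DMSO. Reaction: 0.2 nM E451W LmPYK, 0.5 mM PEP, 0.1 mM ADP, pH 7.2, 1 h room temperature.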

In assay [5] the target is Muscarinic acetylcholine receptor M1 (Rattus norvegicus) (UniProt P08482). Description: qHTS Assay for Antagonists of Acetylcholine Muscarinic M1 Receptor: Measurement of IP-One Response (AID 944). Further: nearly all actives have a fitted effect of over 75% in size. Further: potency means the concentration at half of the fitted maximal effect. Particulars: CHO-M1 cells, IP-One HTRF, antagonist mode; series mostly up to 46.1 µM. The gist of the method: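 CHO cells expressing rat M1 receptor, recovered overnight, were pre-incubated 10 min with compound, then stimulated 30 min with carbachol at EC80 (200 nM) in LiCl-containing buffer, pH 7.4. IP1 accumulation was read by HTRF (620/665 nm).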
Sequence of Muscarinic acetylcholine receptor M1 (Rattus norvegicus) (P08482 whole entry, looked up): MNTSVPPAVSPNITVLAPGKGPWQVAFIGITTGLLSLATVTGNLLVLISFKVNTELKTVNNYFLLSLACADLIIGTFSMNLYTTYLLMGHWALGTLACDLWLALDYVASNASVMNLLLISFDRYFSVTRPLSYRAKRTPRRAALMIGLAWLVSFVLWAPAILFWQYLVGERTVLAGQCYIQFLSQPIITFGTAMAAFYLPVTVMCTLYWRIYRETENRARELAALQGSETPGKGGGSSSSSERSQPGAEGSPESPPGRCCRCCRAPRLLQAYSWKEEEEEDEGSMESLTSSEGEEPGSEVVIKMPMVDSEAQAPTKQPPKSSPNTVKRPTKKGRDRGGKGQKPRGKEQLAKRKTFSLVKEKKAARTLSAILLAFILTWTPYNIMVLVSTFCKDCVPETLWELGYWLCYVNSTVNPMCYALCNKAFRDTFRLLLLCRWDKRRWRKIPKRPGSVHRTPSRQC

The target of assay [6] is Pyruvate kinase (Leishmania mexicana) (UniProt Q27686). Kind of assay: qHTS Validation Assay for Inhibitors of Leishmania Mexicana Pyruvate Kinase (AID 945). Particulars: purified L. mexicana pyruvate kinase, enzyme activity, E451W mutant enzyme; series mostly up to 57.5 µM. The essentials: as §1
Sequence of Pyruvate kinase (Leishmania mexicana) (Q27686 2-499 E452W): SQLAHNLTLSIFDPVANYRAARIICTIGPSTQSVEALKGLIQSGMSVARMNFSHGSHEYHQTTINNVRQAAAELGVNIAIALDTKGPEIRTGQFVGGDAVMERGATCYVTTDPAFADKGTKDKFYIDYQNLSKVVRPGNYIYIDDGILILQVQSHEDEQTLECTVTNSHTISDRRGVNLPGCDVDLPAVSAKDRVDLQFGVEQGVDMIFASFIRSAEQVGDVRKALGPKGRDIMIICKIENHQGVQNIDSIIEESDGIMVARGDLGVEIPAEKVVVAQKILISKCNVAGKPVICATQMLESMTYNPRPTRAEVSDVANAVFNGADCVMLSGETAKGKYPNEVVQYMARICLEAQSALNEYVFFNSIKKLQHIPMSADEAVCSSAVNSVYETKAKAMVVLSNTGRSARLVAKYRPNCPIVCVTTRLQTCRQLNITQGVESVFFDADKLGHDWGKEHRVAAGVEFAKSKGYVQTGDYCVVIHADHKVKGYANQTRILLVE
For assay [7], the target named is Pyruvate kinase PKM (Homo sapiens) (UniProt P14618). Description: qHTS Assay for Activators of Human Muscle Pyruvate Kinase (AID 954; active means well fitted curve in the direction sought with a large enough effect, not every such curve was filed as active). Particulars: purified human muscle pyruvate kinase, luciferase-coupled luminescence, 1 h; series mostly up to 57.5 µM. The essentials: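 Luminescence from a luciferase ATP-detection/stop reagent reported PKM2 activity. Reactions contained 0.1 nM purified human enzyme, 0.5 mM PEP, 0.1 mM ADP and 7 mM MgCl2 at pH 7.2, run 1 h at RT.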
Sequence of Pyruvate kinase PKM (Homo sapiens) (P14618 whole entry, looked up): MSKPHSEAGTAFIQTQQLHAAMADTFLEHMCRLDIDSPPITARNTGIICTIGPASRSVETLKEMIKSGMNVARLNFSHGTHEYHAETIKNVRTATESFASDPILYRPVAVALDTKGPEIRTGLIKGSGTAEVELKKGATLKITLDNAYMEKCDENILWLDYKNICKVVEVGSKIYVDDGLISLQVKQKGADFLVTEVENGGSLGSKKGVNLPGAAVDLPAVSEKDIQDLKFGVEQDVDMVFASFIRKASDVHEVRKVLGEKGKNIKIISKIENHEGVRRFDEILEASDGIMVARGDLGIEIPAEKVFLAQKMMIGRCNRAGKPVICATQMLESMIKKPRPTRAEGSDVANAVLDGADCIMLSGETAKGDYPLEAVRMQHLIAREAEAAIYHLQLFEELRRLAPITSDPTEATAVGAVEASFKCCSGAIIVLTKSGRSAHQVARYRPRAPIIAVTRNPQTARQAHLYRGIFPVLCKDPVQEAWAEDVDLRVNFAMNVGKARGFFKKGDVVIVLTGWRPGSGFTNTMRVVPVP

The nature of assay [8]: Confirmation and Secondary Assay for Modulators of Hemoglobin Beta Chain Splicing at IVS2 654 locus (AID 910).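 Further: per-well total GFP intensity by laser scanning cytometry after 2-day treatment.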 Particulars: HeLa EGFP-654 splicing reporter, GFP fluorescence, 48 h; series mostly up to 46.1 µM. The essentials: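 HeLa cells stably carrying EGFP interrupted by mutant beta-globin IVS2-654 intron (CMV-driven) were treated with compound for 2 days at 37C; corrected splicing was scored as total peak GFP intensity per well (488 nm excitation, 500-520 nm emission).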

Assay [9] in a line: Confirmation and Secondary Assay for Modulators of Hemoglobin Beta Chain Splicing at IVS2 705 locus (AID 930).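 Further: HeLa cells stably expressing the EGFP-705 splicing reporter; GFP fluorescence per well restored by corrected splicing of the IVS2-705 intron in EGFP.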 Particulars: HeLa EGFP-705 splicing reporter, GFP fluorescence, 48 h; series mostly up to 46.1 µM. The essentials:
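Secondary splice-site specificity test uses HeLa expressing CMV-driven EGFP interrupted by IVS2-705; cells were treated 2 days at 37C with 500 nM antisense PNA as positive control.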

A short description of assay [10]: qHTS Assay for Identification of Small Molecule Agonists for Thrombopoietin (TPO) Signaling Pathway (AID 917). The following applies: TPO signaling pathway reporter cells, agonist qHTS, stimulated with TPO at its EC50; series mostly up to 38.5 µM. The essentials: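 IL-3-dependent murine pro-B Ba/F3 cells, stably transfected with human TPO receptor and GpIIb-promoter luciferase, are incubated 24 hrs at 37 C with test compound and 26 pM TPO; luciferase signal is read after 10 min at room temperature.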

Assay [11] can be described thus: MultiTox-Fluor Cytotoxicity Assay - LYMP1-001 - Dead Cells (AID 946). Particulars: LYMP1-001 lymphoblastoid cells, dead-cell protease fluorescence; series mostly up to 92.2 µM. The essentials:
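AC50 from Hill fit of concentration-response; data normalized to DMSO (basal) and 15 uM tetraoctylammonium bromide (100%). LYMP1-001 lymphoblastoid cells, 2500/well, 16 hr compound at 37 C; dead-cell protease fluorescence, Ex/Em 485/520.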

A short description of assay [12]: MultiTox-Fluor Cytotoxicity Assay - LYMP1-001 - Live Cells (AID 947). The following applies: LYMP1-001 lymphoblastoid cells, live-cell protease fluorescence viability; series mostly up to 92.2 µM.
The nature of assay [13]: Cell Viability - LYMP1-002 - Assay at 16 hr (AID 948). The following applies: LYMP1-002 lymphoblastoid cell viability; series mostly up to 92.2 µM. The essentials:
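In this qHTS, lymphoblastoid LYMP1-002 cells (human) receive compounds for 16 hr at 37 C. Viability is taken from CellTiter-Glo ATP luminescence, and AC50 derives from standard Hill fits.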

Assay [14] in a line: MultiTox-Fluor Cytotoxicity Assay - LYMP1-002 - Live Cells (AID 955). Particulars: LYMP1-002 lymphoblastoid live-cell protease fluorescence viability; series mostly up to 46.1 µM. The essentials: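 Human lymphoblastoid LYMP1-002 cells, 2500/well in complete medium, rested 5 hr at 37 C, then exposed to compounds for 16 hr at 37 C. Live-cell protease cleavage of GF-AFC read by fluorescence (Ex/Em 405/510) after 60 min at room temperature; AC50 from Hill fits.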

Assay [15] in a line: MultiTox-Fluor Cytotoxicity Assay - LYMP1-003 - Live Cells (AID 962).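 Further: cytotoxic hits lower the live-cell protease signal.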 Particulars: LYMP1-003 lymphoblastoid cells, MultiTox-Fluor live-cell protease fluorescence; series mostly up to 92.2 µM. The gist of the method:
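LYMP1-003 human lymphoblastoid cells (2500/well) in complete medium were preincubated 5 hr at 37 C, then exposed to compounds for 16 hr at 37 C. Live-cell protease cleavage of GF-AFC read by fluorescence (Ex/Em 405/510); AC50 from Hill fits.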

Assay [16] addresses Muscarinic acetylcholine receptor M1 (Rattus norvegicus) (UniProt P08482). Kind of assay: qHTS Assay for Antagonists of Acetylcholine Muscarinic M1 Receptor: Kinetic Measurement of Intracellular Calcium Response (AID 943).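 Further: Fluo-4 calcium signal as peak divided by basal fluorescence over 4 min; nearly all actives have a fitted effect of over 75% in size.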 The following applies: M1-expressing cells, kinetic intracellular calcium fluorescence; series mostly up to 35.3 µM. The essentials:
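CHO cells stably expressing rat M1 were loaded with no-wash Fluo-4 dye for 1 h at 37C, pre-incubated 10 min with compound, then challenged with EC80 carbachol (100 nM final); kinetic calcium read 4 min, peak/basal ratio.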

Assay [17] can be described thus: qHTS Assay for Identification of Small Molecule Agonists for Hypoxia Response Element Signaling Pathway (AID 914; active means well fitted activation curve with a large enough effect in the signal ratio, with a control signal flat, not every such curve was filed as active; the % refers to the signal ratio). Particulars: ME-180 (cervical carcinoma) HRE-bla reporter, beta-lactamase ratio, CoCl2, 17 h; hits give high values. The gist of the method:
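qHTS titration; ME-180 HRE-bla cells; EC50 CoCl2 co-treatment, 17 h at 37 degrees Celsius; CCF4 dye, ex 405nm, em 460nm and 530nm; %Activity from ratio; AC50.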

Unmarked numbers belong to inactive results. Records with an inconclusive call do not appear. Entries that show only a call come without a potency. The source made the active and inactive calls. Unless noted, the call rests on the fitted dose curve; in most records, active means well fitted curve in the direction sought with a large enough effect; inconclusive means small, poorly fitted or top-dose-only effect, or another doubt; inactive means no such curve, though single readings can be large; an effect the other way counts as inactive or inconclusive.

Take `CNCCCN1c2ccccc2CCc2ccccc21`: the Potency in assay [1] was 12.6 µM (active).
In the case of `Nc1ncn([C@@H]2O[C@H](CO)[C@@H](O)[C@H]2O)c(=O)n1`, in assay [1], the Potency is 3.16 µM (active).
Consider `COc1cc(Cc2cnc(N)nc2N)cc(OC)c1OC`, for which the result in assay [2] was inactive. For the same compound, the Potency entry in assay [3] is “inactive”.
With `COc1ccc(CN(CCN(C)C)c2ccccn2)cc1`, the outcome in assay [2] was inactive. The Potency result in [3] is “inactive”.
With `Nc1nc(N)c2nc(-c3ccccc3)c(N)nc2n1`, the compound was classed as inactive in assay [4].
On to `CCCCNc1c(C(=O)OCC)c(C)nc2c1cnn2CC`, for which the Potency entry in assay [5] and in [6] was “inactive” in each case. Moreover, in assay [7], the compound was called inactive.
Regarding `CC(C)NCC(O)c1cc(O)cc(O)c1` (stereo not given), the result in [8] and in assay [9] was inactive.
For `CCc1c(C)[nH]c2c1C(=O)C(CN1CCOCC1)CC2` (stereo not given), the call in assay [10] and in assay [7] was inactive. In addition, the Potency result in [5] and in assay [6] was “inactive” throughout.
On to `COC(=O)C1=C(C)NC(C)=C(C(=O)OCCN(C)Cc2ccccc2)C1c1cccc([N+](=O)[O-])c1` (stereo not given), for which the outcome in [8] and in assay [9] was inactive.
As for `CCCCOCCOCCOCc1cc2c(cc1CCC)OCO2`, the call in assay [2], in assay [11], in assay [12], in [13], in assay [14] and in assay [15] was inactive. Moreover, the Potency result in assay [3] is “inactive”.
Take `CCNC(=O)N1CCN(CCCC(c2ccc(F)cc2)c2ccc(F)cc2)CC1`: in assay [10], the compound was classed as inactive. The Potency in [5] is 17.8 µM (active). Besides, the Potency entry in assay [6] is “inactive”.
As for `CCOC(=O)c1cnc2c(cnn2CC)c1NN=C(C)C`, the compound was classed as inactive in [10] and in assay [7]. Besides, the Potency entry in assay [16] and in assay [6] was “inactive” each time.
On to `CN(C)CCCN1c2ccccc2Sc2ccccc21`, for which the result in assay [8], in assay [9] and in assay [7] was inactive. For the same compound, the Potency result in assay [6] was “inactive”.
On to `C[N+](C)(C)CCCCCCCCCC[N+](C)(C)C`, for which the compound was classed as inactive in [10] and in assay [7]. For the same compound, in assay [6], the Potency result was “inactive”.
`CN(C)CC/C=C1\c2ccccc2COc2ccccc21`: the compound was called inactive in assay [10] and in assay [7]. Moreover, the Potency entry in assay [6] was “inactive”.
Turning to `C[C@]12CCC(=O)C=C1CC[C@@H]1[C@@H]2CC[C@@]2(C)[C@H]1CC[C@]2(O)C(=O)CO`, the compound was classed as inactive in assay [10] and in assay [7]. Moreover, in assay [6], the Potency result was “inactive”.
`NC(=Nc1ccccc1)Nc1ccccc1`: the compound was classed as inactive in assay [2], in assay [11], in assay [12], in assay [13], in assay [14] and in [15]. In [3], the Potency entry was “inactive”.
With `CC(C)(Oc1ccc(CCNC(=O)c2ccc(Cl)cc2)cc1)C(=O)O`, the outcome in [8] and in assay [9] was inactive.
On to `CC(N=C(NC#N)Nc1ccncc1)C(C)(C)C` (stereo not given), for which the compound was called inactive in assay [8] and in [9].
As to `CCN1CCc2nc(N)oc2CC1`, the call in [10] and in assay [7] was inactive. The Potency entry in [6] was “inactive”.
Consider `CC(=O)OCC1=C(C(=O)O)N2C(=O)[C@@H](NC(=O)Cc3cccs3)[C@H]2SC1`, for which, in assay [17], the activation was -3.15%.

The values above are taken from PubChem BioAssay (NCATS).
